This is an account of results in PubChem BioAssay (NCI).

Some test systems named below: SR leukemia; RPMI-8226 leukemia; OVCAR-8 ovarian; OVCAR-5 ovarian; OVCAR-4 ovarian; SK-OV-3 ovarian; IGROV1 ovarian; OVCAR-3 ovarian; HS 578T breast; NCI/ADR-RES ovarian; T-47D breast; BT-549 breast; MDA-MB-435 melanoma; SW-620 colon; MCF7 breast; HCT-116 colon; HCC-2998 colon; KM12 colon.
Common to all, as to assay: NCI-60 one-dose screen, 48 h (100 = growth as untreated, 0 = no growth, -100 = all killed)
Common to all, as to settings: 10 µM unless noted

The panel holds about 83,000 compounds, 20% with a hit somewhere; the sample as a whole holds those more often.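 Negative percent growth values reflect cell death: -40 means 40% of the cells present at the start died, and -100 means all died.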 Values without a mark were called inactive. Active and inactive are the calls of the source. Rule for the calls: active = growth percent below 10; inactive = the rest.

Take `O=C1OC2C(I)C3CC2C1C3c1ccccc1` (configuration not stated): the growth is 86.8% with SR leukemia; 106% in the assay with RPMI-8226 leukemia; 112% in the assay with OVCAR-8 ovarian; 93% in the assay with OVCAR-5 ovarian; 96.3% with OVCAR-4 ovarian; 116% in the assay on SK-OV-3 ovarian. Also, the growth with IGROV1 ovarian was 111%; with OVCAR-3 ovarian it was 120%; in the assay on HS 578T breast it was 143%; in the assay on NCI/ADR-RES ovarian it was 101%; in the assay on T-47D breast, 95.2%; in the assay on BT-549 breast, 152%. Further, the growth in the assay with MDA-MB-435 melanoma is 131%; with SW-620 colon, 96.1%; with MCF7 breast it was 109%; in the assay with HCT-116 colon, 96.8%; in the assay on HCC-2998 colon, 105%; in the assay on KM12 colon it was 108%.
Regarding `CSc1ccc(N=C=C(c2ccccc2)c2ccccc2)cc1`, the growth was 50.7% in the assay with SR leukemia; 88.5% in the assay on RPMI-8226 leukemia; 89% with OVCAR-8 ovarian; 93.2% in the assay on OVCAR-5 ovarian; 110% in the assay on OVCAR-4 ovarian; 90.1% in the assay on SK-OV-3 ovarian. In addition, the growth in the assay with IGROV1 ovarian was 95.7%; in the assay with OVCAR-3 ovarian, 103%; in the assay on HS 578T breast, 86.8%; in the assay on NCI/ADR-RES ovarian, 104%; in the assay with T-47D breast, 81.9%; with BT-549 breast it was 88.9%. In addition, the growth with MDA-MB-435 melanoma is 97.4%; in the assay on SW-620 colon, 86%; in the assay with MCF7 breast, 78.5%; with HCT-116 colon, 89.3%; in the assay on HCC-2998 colon, 100%; in the assay on KM12 colon, 102%.
`CCC(=O)OCc1cccc(OC)c1`: the growth was 116% with SR leukemia; 84.8% with RPMI-8226 leukemia; 98.2% in the assay with OVCAR-8 ovarian; 118% with OVCAR-5 ovarian; 94.6% in the assay on OVCAR-4 ovarian; 103% in the assay with SK-OV-3 ovarian. Also, the growth in the assay on IGROV1 ovarian is 81%; in the assay on OVCAR-3 ovarian it was 107%; in the assay on HS 578T breast, 101%; in the assay on NCI/ADR-RES ovarian, 106%; in the assay on T-47D breast, 95.3%; with BT-549 breast, 103%. Moreover, the growth in the assay on MDA-MB-435 melanoma is 97.7%; with SW-620 colon it was 108%; in the assay on MCF7 breast, 105%; in the assay with HCT-116 colon, 95.1%; in the assay on HCC-2998 colon it was 101%; in the assay on KM12 colon, 108%.
Consider `CCOC(=O)c1cnc2ccc(OC)cc2c1Nc1cccc(S(=O)(=O)NC)c1`, for which the growth in the assay with SR leukemia is 95.6%; with RPMI-8226 leukemia it was 51.6%; in the assay with OVCAR-8 ovarian it was 100%; in the assay with OVCAR-5 ovarian, 102%; in the assay with OVCAR-4 ovarian, 104%; with SK-OV-3 ovarian it was 113%. Also, the growth is 113% in the assay with IGROV1 ovarian; 103% in the assay with OVCAR-3 ovarian; 52.3% in the assay with HS 578T breast; 90% in the assay on NCI/ADR-RES ovarian; 98% with T-47D breast; 80.1% in the assay with BT-549 breast. Also, the growth was 103% in the assay with MDA-MB-435 melanoma; 113% with SW-620 colon; 80.9% with MCF7 breast; 96.7% in the assay on HCT-116 colon; 101% in the assay with HCC-2998 colon; 96.1% with KM12 colon.
On to `Nc1c(C(=O)Nc2cccc3c2OCCO3)sc2nc3c(cc12)C(=O)CCC3`, for which the growth in the assay on SR leukemia is 36.3%; in the assay on RPMI-8226 leukemia it was 33.7%; with OVCAR-8 ovarian it was 51.8%; in the assay with OVCAR-5 ovarian it was 36.1%; in the assay on OVCAR-4 ovarian, 71%; in the assay on SK-OV-3 ovarian, 70.5%. For the same compound, the growth in the assay on IGROV1 ovarian was 48%; with OVCAR-3 ovarian, 16.2%; in the assay with HS 578T breast, 29.5%; with NCI/ADR-RES ovarian, 14.1%; in the assay with T-47D breast, 36.5%; in the assay with BT-549 breast it was 62.7%. Also, the growth in the assay on MDA-MB-435 melanoma was -60.4% (active); in the assay with SW-620 colon it was 25.2%; with MCF7 breast it was 18.6%; in the assay with HCT-116 colon, 33.8%; with HCC-2998 colon it was 46.6%; in the assay with KM12 colon, 23.4%.
Take `C/C(Cc1ccc(Cl)cc1)=C(\c1ccc(OCCN2CCCCCC2)cc1)c1ccc(OC(=O)Cc2ccccc2)cc1`: the growth is 1.29% (active) in the assay on SR leukemia; 33% with RPMI-8226 leukemia; 72.1% in the assay with OVCAR-8 ovarian; 73.8% with OVCAR-5 ovarian; 85% with OVCAR-4 ovarian; 90.6% in the assay with SK-OV-3 ovarian. In addition, the growth with IGROV1 ovarian is 44.9%; in the assay on OVCAR-3 ovarian, 69.6%; in the assay with HS 578T breast, 62.3%; in the assay with NCI/ADR-RES ovarian it was 72.4%; in the assay with T-47D breast it was 57.6%; with BT-549 breast it was 89.3%. Further, the growth was 46.3% in the assay on MDA-MB-435 melanoma; 57.4% in the assay on SW-620 colon; 18.6% with MCF7 breast; 38.2% in the assay on HCT-116 colon; 22.3% in the assay with HCC-2998 colon; 50.2% with KM12 colon.
For the compound `COc1ccc(-c2c(C)noc2-c2ccc(O)cc2O)cc1`, the growth was 31.1% in the assay on SR leukemia; 50.7% with RPMI-8226 leukemia; 99.9% with OVCAR-8 ovarian; 112% in the assay with OVCAR-5 ovarian; 76.4% in the assay on OVCAR-4 ovarian; 94.1% in the assay with SK-OV-3 ovarian. Also, the growth is 87% with IGROV1 ovarian; 80.5% in the assay on OVCAR-3 ovarian; 106% in the assay on HS 578T breast; 94.6% in the assay on NCI/ADR-RES ovarian; 86.9% in the assay on T-47D breast; 112% in the assay with BT-549 breast. In addition, the growth with MDA-MB-435 melanoma is 87.1%; in the assay on SW-620 colon, 69.5%; in the assay with MCF7 breast it was 67.6%; in the assay on HCT-116 colon, 77.9%; in the assay with HCC-2998 colon, 111%; in the assay on KM12 colon, 64.4%.
As for `CCOC(=O)CC(C)=N`, the growth is 120% in the assay with SR leukemia; 113% in the assay with RPMI-8226 leukemia; 108% with OVCAR-8 ovarian; 107% in the assay with OVCAR-5 ovarian; 100% in the assay on OVCAR-4 ovarian; 111% in the assay with SK-OV-3 ovarian. In addition, the growth in the assay with IGROV1 ovarian was 132%; in the assay on OVCAR-3 ovarian, 112%; in the assay with HS 578T breast, 107%; in the assay with NCI/ADR-RES ovarian it was 112%; in the assay on T-47D breast it was 109%; with BT-549 breast it was 103%. The growth in the assay with MDA-MB-435 melanoma was 113%; in the assay with SW-620 colon, 101%; with MCF7 breast it was 95.6%; with HCT-116 colon, 102%; in the assay on HCC-2998 colon, 117%; in the assay on KM12 colon it was 120%.
For the compound `Cc1ccc(Nc2c(C(N)=O)cnc3ccc(-c4csc(N)n4)cc23)cc1`, the growth is 94.8% in the assay with SR leukemia; 100% with RPMI-8226 leukemia; 101% in the assay on OVCAR-8 ovarian; 99.6% in the assay on OVCAR-5 ovarian; 87% in the assay on OVCAR-4 ovarian; 108% in the assay with SK-OV-3 ovarian. The growth in the assay on IGROV1 ovarian was 89.3%; in the assay on OVCAR-3 ovarian, 108%; in the assay on HS 578T breast, 92.9%; in the assay on NCI/ADR-RES ovarian, 96.4%; in the assay with T-47D breast, 96.7%; in the assay with BT-549 breast it was 96.4%. The growth in the assay with MDA-MB-435 melanoma is 102%; with SW-620 colon, 97%; in the assay with MCF7 breast, 92.4%; in the assay with HCT-116 colon, 93.5%; in the assay with HCC-2998 colon, 100%; in the assay on KM12 colon, 95.6%.
